The record followed here is publication PMC5540273 (PLoS ONE, 2017).

Test systems include WNK4; ZAK; ZAP70; p38-delta.
Conditions in all cases: concentration: 1 μM, replicates: in singlicate; n = 1
A further assay has as its system T1, YANK1.
T1 construct: gene STK32A

The test system of the next assay is T2, YANK2.
T2 construct: gene STK32B

In another assay the test system is T3, YANK3.
T3 construct: gene STK32C

Another assay relates to T4, YES.
T4 construct: gene YES1

For the next assay, the system named is T5, YSK1.
T5 construct: gene STK25

Another assay concerns T6, YSK4.
T6 construct: gene MAP3K19

For a further assay, the system named is T7, p38-alpha.
T7 construct: gene MAPK14

The next assay relates to T8, p38-beta.
T8 construct: gene MAPK11

A further assay relates to T9, p38-gamma.
T9 construct: gene MAPK12
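Note: KINOMEscan kinase panel screen.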

In the case of `CSc1ccc(NC2=C(c3ccccc3Cl)C(=O)NC2=O)cc1` [SB-342411], the “%Inh” value in the assay with WNK4 worked out at 0%; in the assay on YANK1 it was 12%; with YANK2, 0%; in the assay on YANK3, 9%; in the assay with YES, 9%; in the assay on YSK1 it was 60%. Moreover, the “%Inh” value was determined as 0% with YSK4; 20% with ZAK; 0% in the assay on ZAP70; 0% in the assay with p38-alpha; 0% in the assay on p38-beta; 0% with p38-delta. The “%Inh” value with p38-gamma worked out at 35%.
With `Cl.Cn1ccc(-c2cccc(Nc3ccnc4cc(-c5nccs5)ccc34)c2)n1` [GW525701], the “%Inh” value in the assay with WNK4 is on record as 66%; in the assay with YANK1, 0%; in the assay on YANK2, 10%; in the assay with YANK3 it was 0%; in the assay with YES it was 21%; in the assay with YSK1 it was 17%. For the same compound, the “%Inh” value with YSK4 came to 41%; with ZAK it was 0%; in the assay with ZAP70 it was 74%; in the assay on p38-alpha it was 9%; with p38-beta, 0%; in the assay with p38-delta, 23%. Also, the “%Inh” value in the assay with p38-gamma came to 14%.
On to `CNc1nccc(-c2c(-c3ccc(F)cc3)ncn2C2CCN(C)CC2)n1` [SB-222903], for which the “%Inh” value with WNK4 is listed as 9%; in the assay with YANK1, 0%; with YANK2 it was 17%; in the assay on YANK3 it was 6%; in the assay on YES it was 0%; in the assay on YSK1, 0%. Besides, the “%Inh” value with YSK4 turned out to be 7%; in the assay with ZAK, 0%; in the assay on ZAP70, 0%; in the assay with p38-alpha, 98.6%; in the assay with p38-beta, 13%; in the assay with p38-delta it was 9%. In addition, the “%Inh” value in the assay with p38-gamma is recorded as 0%.
In the case of `Cn1cc(-c2ccc3c(c2)CCN3C(=O)Cc2cccc(C(F)(F)F)c2)c2c(N)ncnc21` [GSK2606414], the “%Inh” value in the assay on WNK4 is 0%; in the assay with YANK1 it was 10%; with YANK2 it was 0%; with YANK3 it was 19%; in the assay with YES, 0%; in the assay with YSK1 it was 0%. Also, the “%Inh” value in the assay on YSK4 was 34%; in the assay with ZAK, 0%; with ZAP70, 0%; in the assay on p38-alpha, 0%; in the assay on p38-beta, 0%; in the assay on p38-delta, 20%. The “%Inh” value with p38-gamma is reported as 2%.
Regarding `CC(C)(C)c1ccc(-n2cnc3c(N)ncnc32)cc1` [SKF-97263], the “%Inh” value in the assay on WNK4 is given as 0%; in the assay with YANK1, 0%; in the assay on YANK2 it was 11%; in the assay with YANK3, 11%; with YES it was 6%; in the assay with YSK1 it was 0%. Further, the “%Inh” value in the assay with YSK4 was determined as 15%; with ZAK, 10%; with ZAP70 it was 0%; in the assay with p38-alpha, 0%; in the assay on p38-beta it was 0%; in the assay on p38-delta, 11%. In addition, the “%Inh” value in the assay on p38-gamma came out at 32%.
With `Oc1ccc2ncnc(Nc3ccc(OCc4ccccc4)cc3)c2c1` [GI262866], the “%Inh” value in the assay on WNK4 stood at 14%; with YANK1, 0%; with YANK2, 0%; in the assay on YANK3, 15%; in the assay with YES it was 0%; in the assay with YSK1 it was 0%. In addition, the “%Inh” value in the assay with YSK4 is given as 7%; in the assay on ZAK it was 18%; in the assay on ZAP70, 0%; in the assay with p38-alpha, 0%; in the assay with p38-beta it was 0%; in the assay on p38-delta it was 36%. Moreover, in the assay on p38-gamma, the “%Inh” value is recorded as 0%.
As for `Nc1nccc2scc(-c3ccc4c(c3)CCN4C(=O)Cc3cc(F)ccc3F)c12` [GSK2587663], the “%Inh” value in the assay on WNK4 was 5%; in the assay on YANK1 it was 26%; in the assay on YANK2 it was 0%; in the assay with YANK3, 20%; in the assay with YES it was 10%; in the assay on YSK1 it was 11%. Also, the “%Inh” value in the assay on YSK4 turned out to be 32%; with ZAK, 9%; in the assay with ZAP70, 0%; in the assay with p38-alpha it was 0%; in the assay on p38-beta, 0%; with p38-delta, 39%. Moreover, the “%Inh” value in the assay with p38-gamma is 0%.
As for `CCCc1ccc(S(=O)(=O)NC2CCN(c3ccnc(Nc4ccc(OC)cc4)n3)C2)cc1` (stereo not drawn) [GSK1379737], the “%Inh” value in the assay on WNK4 is given as 45%; in the assay with YANK1 it was 0%; in the assay with YANK2 it was 0%; with YANK3, 16%; in the assay on YES, 5%; in the assay on YSK1, 0%. Further, the “%Inh” value in the assay with YSK4 was found to be 30%; in the assay with ZAK, 8%; in the assay with ZAP70 it was 0%; with p38-alpha, 10%; with p38-beta, 0%; in the assay with p38-delta, 26%. The “%Inh” value in the assay on p38-gamma stood at 31%.
Take `O=C(Nc1ccccc1)Nc1ccc(Oc2ccc3nccn3n2)cc1`: the “%Inh” value with WNK4 was determined as 0%; in the assay with YANK1, 0%; with YANK2 it was 0%; in the assay with YANK3 it was 0%; with YES it was 11%; with YSK1, 0%. In addition, the “%Inh” value with YSK4 was found to be 0%; in the assay with ZAK, 4%; in the assay on ZAP70, 0%; in the assay on p38-alpha it was 0%; in the assay on p38-beta it was 0%; in the assay on p38-delta, 2%. For the same compound, the “%Inh” value in the assay on p38-gamma is reported as 30%.
On to `Cl.c1ccc(Cn2ccc3cc(Nc4ncnc5ccccc45)ccc32)cc1` [GW275568], for which the “%Inh” value in the assay on WNK4 turned out to be 6%; with YANK1, 18%; in the assay on YANK2, 0%; in the assay on YANK3, 0%; in the assay with YES it was 15%; with YSK1 it was 7%. For the same compound, the “%Inh” value in the assay on YSK4 worked out at 4%; in the assay on ZAK, 6%; in the assay on ZAP70, 1%; with p38-alpha, 2%; with p38-beta, 0%; in the assay on p38-delta, 30%. The “%Inh” value with p38-gamma is listed as 8%.
Consider `CCn1c(-c2ccncc2)nc2cnccc21` [SB-735216], for which the “%Inh” value in the assay on WNK4 turned out to be 22%; with YANK1, 0%; with YANK2 it was 4%; in the assay on YANK3, 7%; in the assay with YES, 16%; in the assay with YSK1 it was 0%. For the same compound, the “%Inh” value is on record as 74% in the assay on YSK4; 23% in the assay with ZAK; 0% in the assay with ZAP70; 0% in the assay on p38-alpha; 11% in the assay on p38-beta; 4% in the assay with p38-delta. Besides, the “%Inh” value in the assay on p38-gamma is given as 20%.
Regarding `Nc1nc(-c2ccccn2)c(-c2ccnc3ccccc23)s1` [GW548057], the “%Inh” value with WNK4 is given as 88%; in the assay on YANK1 it was 0%; in the assay with YANK2, 7%; in the assay on YANK3, 0%; in the assay on YES, 13%; in the assay with YSK1 it was 14%. Also, the “%Inh” value in the assay on YSK4 was determined as 4%; in the assay on ZAK, 0%; with ZAP70, 4%; in the assay with p38-alpha, 54%; in the assay with p38-beta, 0%; in the assay with p38-delta it was 29%. Moreover, in the assay with p38-gamma, the “%Inh” value turned out to be 0%.
`FC(F)(F)c1ccc(-c2nn3ncccc3c2-c2ccnc(Nc3cccc(C(F)(F)F)c3)n2)cc1` [GW828205]: the “%Inh” value with WNK4, in the assay on YANK1, in the assay with YANK2, in the assay with YANK3, in the assay with YES and in the assay on YSK1 was 0% throughout. The “%Inh” value with YSK4 is listed as 0%; with ZAK, 0%; in the assay on ZAP70, 42%; with p38-alpha, 0%; with p38-beta, 0%; with p38-delta, 3%. Besides, the “%Inh” value in the assay on p38-gamma worked out at 41%.
As for `Cl.c1ccc(Cn2ncc3cc(Nc4ncnc5ccccc45)ccc32)cc1` [GW273749], the “%Inh” value turned out to be 0% in the assay on WNK4; 6% in the assay on YANK1; 0% in the assay on YANK2; 0% with YANK3; 16% in the assay on YES; 17% in the assay with YSK1. Also, the “%Inh” value in the assay with YSK4 stood at 30%; in the assay on ZAK, 0%; with ZAP70, 0%; with p38-alpha, 10%; in the assay with p38-beta, 0%; in the assay with p38-delta, 39%. Besides, the “%Inh” value with p38-gamma is reported as 0%.
In the case of `OCCOCCn1ccc2ncnc(Nc3ccc(Oc4cccc(Cl)c4)c(Cl)c3)c21`, the “%Inh” value in the assay with WNK4, with YANK1, with YANK2, in the assay with YANK3, in the assay on YES and in the assay on YSK1 was 0% throughout. In addition, the “%Inh” value with YSK4, in the assay on ZAK, with ZAP70, in the assay with p38-alpha, in the assay with p38-beta and with p38-delta was 0% throughout. The “%Inh” value in the assay with p38-gamma is 0%.
